Data on 40 compounds can be found in PubChem BioAssay (NCI).

The panel holds about 83,000 compounds, 20% with a hit somewhere; the sample as a whole holds those more often.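 Plates (96-well) were seeded with cells, treated with compound at one concentration, and incubated for 48 hours before percent growth was determined.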 Active and inactive are the calls of the source.

This assay relates to PC-3 prostate. Briefly: NCI-60 one-dose screen, 48 h (100 = growth as untreated, 0 = no growth, -100 = all killed). The settings on record: 10 µM. How it is done:
Growth inhibition of the PC-3 human tumor cell line is measured as a screen for anti-cancer activity. Cells are grown in 96 well plates and exposed to the test compound for 48 hours. Compounds are tested at a single concentration, which is 10^-5 M for most compounds. The reported endpoint is percent growth (GI% or GIPRCNT), where numbers from 0 - 100% represent growth inhibition, and numbers from -100% - 0 represent cell death. For example, a value of 40 represents 60% growth inhibition. A value of 0 means no net growth occurred over the course of the experiment. A value of -40 indicates 40% of cells at the beginning of the experiment died by the end of the experiment. A value of -100 means all cells are dead at the end of the experiment.
NCI-60 Human Tumor Cell Lines Screen was performed using the standard one-dose NCI protocol, which is described in more detail at https://dtp.cancer.gov/discovery_development/nci-60/default.htm.
Compounds with GIPRCNT values below 10 were considered active. Activity score was based on GIPRCNT using the following formula: […]
Score is 0 for GIPRCNT values of 100 or above, 50 for GIPRCNT values of 0, and 100 for GIPRCNT values of -100.
For `CC(=O)Oc1ccccc1C(=O)NC([Se])=NC1CCCCC1`, the growth is 44.6% (inactive).
As for `CC(C)N=C([Se])NC(=O)c1ccccc1`, the figure is -21.8% (active).
In the case of `O=C([Se]C1C=CCCC1)c1ccc(C(=O)[Se]C2C=CCCC2)s1` (stereo not given), the growth was -16.5% (active).
Next, `COC(=O)c1ccc(-n2cc(CCCN(CCNc3ccnc4cc(Cl)ccc34)C(=O)CCC(=O)O[C@@H]3O[C@@H]4OC5(C)CC[C@H]6[C@H](C)CC[C@@H]([C@H]3C)[C@@]46OO5)nn2)cc1`: 39.7% (inactive); `CCOC(=O)C1=C(Nc2ccccc2)C(=O)OC12C(=O)Nc1ccccc12` (stereo not given): 91.3% (inactive).
Next, `O=C(/C=C/c1ccco1)c1nc2ccccc2n1Cc1ccc(Br)cc1`: 34.2% (inactive); `COc1ccc(OC)c(/C=C/C(=O)c2nc3ccccc3n2Cc2ccc(F)cc2)c1`: 0.247% (active); `O=C(/C=C/c1ccc(Cl)cc1)c1nc2ccccc2n1Cc1ccc(Br)cc1`: 36.6% (inactive).
As for `COCCOCCOCCOc1ccc(-n2cc(CCCN(CCNc3ccnc4cc(Cl)ccc34)C(=O)CCC(=O)O[C@@H]3O[C@@H]4OC5(C)CC[C@H]6[C@H](C)CC[C@@H]([C@H]3C)[C@@]46OO5)nn2)cc1`, the figure is 32.3% (inactive); as for `CC[C@]12C=CCN3CC[C@@]4(c5ccc(OC)cc5N(C)[C@H]4[C@@](O)(C(=O)OC)[C@@H]1OC(=O)CCCC[P+](c1ccc(C)cc1)(c1ccc(C)cc1)c1ccc(C)cc1)[C@@H]32`, -73.2% (active).
On to `CC[C@]12C=CCN3CC[C@@]4(c5ccc(OC)cc5N(C)[C@H]4[C@@](O)(C(=O)OC)[C@@H]1OC(=O)CCCC[P+](c1ccc(OC)cc1)(c1ccc(OC)cc1)c1ccc(OC)cc1)[C@@H]32`, for which the growth was -37.2% (active).
Next, `CC12OOC(C)(OO1)C2CCC(=O)NCCCNc1ccnc2cc(Cl)ccc12` (stereo not given): 84.1% (inactive); `O=C(/C=C/c1cccc(Br)c1)c1nc2ccccc2n1Cc1ccc(F)cc1`: 23.8% (inactive); `CC12OOC(C)(OO1)C2CCC(=O)OCCNc1ccnc2cc(Cl)ccc12` (stereo not given): 53.6% (inactive).
Next, `N#C[Se]CC(=O)Nc1cccc(C(F)(F)F)c1`: 26.8% (inactive).
Next, `COc1cc2cc(C(=O)N3C[C@@H](CCl)c4c3cc(OC(=O)N3CCN(C)[C@@H]5CSSC[C@@H]53)c3ccccc43)[nH]c2c(OC)c1OC`: -1.7% (active); `COc1ccc(/C=C/C(=O)c2nc3ccccc3n2Cc2ccc(Br)cc2)cc1`: 57.4% (inactive).
Regarding `CC(=O)Oc1ccccc1C(=O)[Se]C(=NC(C)C)NC(C)C`, the growth was -62.9% (active).
Next, `CC[C@@]12CC(C(=O)OC)=C3Nc4cc5c(cc4[C@@]34CCN(C[C@H]3O[C@H]31)[C@@H]24)[C@@H]1[C@H](O5)[C@@H](O)[C@@]2(CC)CC(C(=O)OC)=C3Nc4cc(OC)ccc4[C@@]34CCN1[C@@H]24`: 22.2% (inactive).
In the case of `CC1=C(COCCOC(=O)c2ccc(S(=O)(=O)F)cc2)C2=C(C)C3(CC3)[C@@](C)(O)C(=O)C2=C1`, the growth is 8.96% (active).
Next, `CC1=C2C(=C[C@@](C)(COP(=O)(Oc3ccccc3)Oc3ccccc3)[C@@H]2O)C(=O)[C@@](C)(O)C12CC2`: -31% (active); `CC12CCC3(CCC(=O)NCCCNc4ccnc5cc(Cl)ccc45)[C@@](C)(OO[C@]3(C)O1)O2`: 28.3% (inactive); `CC12OOC(C)(OO1)C2CCC(=O)NCCNc1ccnc2cc(Cl)ccc12` (stereo not given): 98% (inactive).
Take `CC1=C(CCC=NNC(N)=O)C2=C(C)C3(CC3)[C@@](C)(O)C(=O)C2=C1`: the growth was 2.58% (active).
With `O=C(/C=C/c1ccc(Cl)cc1Cl)c1nc2ccccc2n1Cc1ccc(F)cc1`, the growth was 29.4% (inactive).
In the case of `O=C(/C=C/c1ccccc1Cl)c1nc2ccccc2n1Cc1ccc(F)cc1`, the growth was -57.3% (active).
As for `C[C@H]1[C@@H](CC(=O)N[C@@H](Cc2coc3ccccc23)B(O)O)O[C@@H]2OC3(C)CC[C@H]4[C@H](C)CC[C@@H]1[C@@]24OO3`, the figure is -25.6% (active); as for `C=CC[Se]C(=O)c1cncc(C(=O)[Se]CC=C)c1`, -65.8% (active); as for `O=C(NC([Se])=NC1CCCCC1)c1ccc2c(c1)OCO2`, 36.4% (inactive).
On to `CC(C)N=C([Se])NC(=O)c1cccs1`, for which the growth was 8.44% (active).
Consider `CC1=C(C=O)C2=C(C)C3(CC3)[C@@](C)(O)C(=O)C2=C1`, for which the growth was 26.1% (inactive).
Consider `C#CCCCN(CCNc1ccnc2cc(Cl)ccc12)C(=O)CCC(=O)O[C@@H]1O[C@@H]2OC3(C)CC[C@H]4[C@H](C)CC[C@@H]([C@H]1C)[C@@]24OO3`, for which the growth is 37% (inactive).
With `COc1cc(OC)c(S(=O)(=O)N(CCCl)CCCl)cc1C(=O)/C=C/c1cc(OC)c(OC)c(OC)c1`, the growth was 10.3% (inactive).
Next, `CCOP(=O)(CC(F)(F)C(F)(F)F)OCC`: 63.8% (inactive).
For `COc1cc2cc(C(=O)N3C[C@@H](CCl)c4c3cc(OC(=O)N3CCN(C)[C@@H]5CSSC[C@H]53)c3ccccc43)[nH]c2c(OC)c1OC`, the growth was -24.8% (active).
Next, `CCC[Se]C(=O)c1ccc(C(=O)[Se]CCC)s1`: 4.67% (active); `C[C@H]1[C@@H](Oc2ccc(-c3cn(-c4ccnc5cc(Cl)ccc45)nn3)cc2)O[C@@H]2OC3(C)CC[C@H]4[C@H](C)CC[C@@H]1[C@@]24OO3`: 29.2% (inactive).
Regarding `O=C(/C=C/c1ccc(F)cc1)c1nc2ccccc2n1Cc1ccc(F)cc1`, the growth is 8.29% (active).
Take `CC1=C(CCC=O)C2=C(C)C3(CC3)[C@@](C)(O)C(=O)C2=C1`: the growth was -40.6% (active).
Regarding `COC(=O)C[C@](O)(CCCC(C)C)C(=O)O[C@H]1C(OC)=C[C@@]23CCCN2CCc2cc4c(cc2[C@@H]13)OCO4`, the growth is 1.16% (active).
